High-throughput results from PubChem.
FMDV antiviral = High Throughput Screening for Foot and Mouth Disease Virus Antivirals; 410,000 tested, 1.2% active; FMDV antiviral cell-based qHTS; Potency, µM (series often up to 57.9 µM), hits mostly inhibitors; calls by dose curve; tested in HEK293T cells; also: read-out not given here; nearly all actives have a fitted effect of over 45% in size
Vaccinia Venus = qHTS for Stage-Specific Inhibitors of Vaccinia Orthopoxvirus: Venus Reporter Primary qHTS; Vaccinia virus Venus reporter expression, fluorescence; Potency, µM (highest dose often 36.5 µM), usual class: inhibitors; 330,000 tested, 0.46% active; calls by dose curve; tested in A549 cells; also: nearly all actives have a fitted effect of over 30% in size
HCMV antiviral = qHTS Assay for inhibitors of the human cytomegalovirus (HCMV) | AID 1259415, 2018 | HFF cells, HCMV-luciferase reporter, 72 h; stronger effect = lower value | 410,000 tested, 4.5% active | activity change, negative = inhibition, % at 57.5 µM; in the data active = activity change below about -60%; inconclusive = no clear call, values can overlap the other calls; inactive = above about -39%
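Screen run at 2 compound doses on HFFs infected with reporter HCMV, MOI 1 PFU/cell. Luciferase activity from cell lysates at 72 h post infection gave inhibition relative to buffer-only and Salinomycin wells.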
VACV mCherry inh = qHTS for Stage-Specific Inhibitors of Vaccinia Orthopoxvirus: mCherry Reporter Primary qHTS; Potency, µM (top dose mostly 36.5 µM), usual class: inhibitors; AID 720579, 2013; 310,000 tested, 0.63% active; Vaccinia virus mCherry reporter infection, fluorescence; calls by dose curve; tested in A549 cells; also: nearly all actives have a fitted effect of over 35% in size
HCV inh = qHTS Assay for Inhibitors of Hepatitis C Virus (HCV) | AID 651820, 2012 | Potency, µM (top dose mostly 41.8 µM), actives largely listed as inhibitors | Huh7.5.1 HCVcc-Cre infection, luciferase reporter, 44 h | 340,000 tested, 3.4% active; active = well fitted inhibition curve with a large enough effect; inconclusive = small, poorly fitted or top-dose-only effect, or another doubt; inactive = no such curve, though single readings can be large or run the other way
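Cells seeded at 1,000/well and cultured 4 h, then compounds added followed by HCVcc-Cre virus (~0.5 moi). After 44 h further culture, luciferase substrate was added, plates held 15 min at room temperature, and luminescence read for 15 sec.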
Numbers stand for hits; . = inactive; ? = inconclusive; / = not tested or not shown; [ ] = dose if it differs, or a comment. The list is not random: actives were taken first. Their share in the collection is about 7.3%.

SMILES | FMDV antiviral | Vaccinia Venus | HCMV antiviral | VACV mCherry inh | HCV inh
CCOc1cccc2sc(Nc3nc4ccc(NC(C)=O)cc4s3)nc12 | . | ? | -90 | . | 4.5µM
Cc1cccc2sc(N(CCCN(C)C)C(=O)c3ccc(C(=O)c4ccccc4)cc3)nc12 | . | . | -72 | ? | ?
COCCCn1c(C)cc(C(=O)CN2c3cccc4cccc(c34)S2(=O)=O)c1C | . | / | . | / | ?
Cc1ccc(S(=O)(=O)NC(=O)ON=Cc2ccc3c(c2)OCO3)cc1 | / | / | -97.7 | / | /
CSCCC(NC=O)C(=O)NC(C)C(=O)O (centres undefined) | . | . | . | . | .
CC(C)(C)OC(=O)N1CCC(c2c(C(=O)NCCN3CCC(Cc4ccccc4)CC3)cnn2-c2cccc(Cl)c2)CC1 | ? | 11µM | -100 | 11µM | /
Cc1sc2ncnc(N3CCC(C(=O)NNC(=O)c4ccc(Cl)cc4)CC3)c2c1C | 25µM | . | ? | . | ?
COCc1cc(C)n(CC(=O)Nc2ccc(NC(C)=O)cc2)c(=O)c1C#N | . | . | . | . | /
COCCCNc1cc(C)nc2ccccc12 | . | . | . | . | .
COc1ccc(NC(=O)c2cccc(OC(=S)N3CCOCC3)c2)cc1 | . | / | . | / | ?
Nc1nc2ccccc2cc1C(=O)NCCCCc1ccccc1 | ? | . | / | . | /
Cc1ccc(OCc2cc(C(=O)N(C)Cc3cc(C4CC4)n[nH]3)no2)cc1C | . | / | ? | / | .
O=C(Cc1ccc(-c2ccccc2)cc1)NO | / | . | / | . | /
Cc1c(C(=O)Nc2ccc3oc(-c4cccnc4)nc3c2)oc2ccccc12 | . | / | -67.4 | / | ?
CCn1c(COc2ccc(=O)n(-c3ccccc3)n2)nnc1SCc1ccccc1C | . | / | -65 | / | .
CCN(CC)S(=O)(=O)c1ccc(-c2nnc(SCC(=O)Nc3nc(C)cs3)o2)cc1 | / | 11µM | . | 5µM | .
Cc1cc(C)cc(N(C(=O)c2nsc(Cl)c2Cl)C(C(=O)NC2CCCC2)c2ccc(O)cc2)c1 (centres undefined) | . | ? | -71 | ? | ?
CC(=O)N(C(C)=O)c1ncc2c([nH]c3ccccc32)c1C#N | . | ? | -77.0 | 11.2µM | .
O=C(NC(Cc1c[nH]c2ccccc12)C(=O)Nc1ccc(OC(F)(F)F)cc1)c1cccs1 (centres undefined) | ? | . | -97.0 | ? | ?
COc1cc2c(cc1OC)C(C)N(C(=O)c1cc(C)on1)CC2 (centres undefined) | . | ? | -66 | ? | .
Cc1cccc(C(=O)NCC(=O)NC2CCN(Cc3ccccc3)CC2)c1 | . | . | . | . | .
COc1ccccc1/C=C/c1nc(C#N)c(N2CCN(C)CC2)o1 | . | . | . | . | /
CCC(CC)C(=O)Nc1nnc(SCc2cc(=O)n3cccc(C)c3n2)s1 | . | . | . | . | /
CCOC(=O)Cc1csc(NC(=O)COc2ccccc2)n1 | ? | / | . | / | .
COc1ccc(-c2ccc(N3C(c4cc(OC)cc(OC)c4)=Cc4ccc(OC)cc4C3CC(C)=O)cc2)cc1 (centres undefined) | . | . | . | . | /
SMILES | FMDV antiviral | Vaccinia Venus | HCMV antiviral | VACV mCherry inh | HCV inh
Cc1ccc(C)c(N2CCN(CCCNC(=O)c3cnn(-c4ccccc4Cl)c3C3CCN(C(=O)OC(C)(C)C)CC3)CC2)c1 | ? | ? | -105 | ? | /
O=C(NCCN1CCOCC1)c1cnn(-c2nccc(-c3ccccc3F)n2)c1C1CC1 | . | ? | / | . | /
CCOC(=O)Cc1ncccc1C(=O)Nc1ccc(Oc2ccccc2)cc1 | . | . | -97.8 | . | .
CCOC(=O)C1=C(C)Nc2sc(C(=O)c3ccc(F)cc3)c(N)c2C1c1ccc(C(=O)OC)cc1 (centres undefined) | . | . | . | . | 7.08µM
CC[C@H](OC(C)=O)C(C[C@H](C)N(C)C)(c1ccccc1)c1ccccc1 | . | . | -86 | . | ?
Cc1nc(SC2CC(=O)N(c3ccccc3)C2=O)n[nH]1 (centres undefined) | . | . | -60 | . | .
CCOC(=O)N1CCc2c(sc(NC(=O)Cc3ccccc3)c2C(=O)c2ccc(OC)cc2)C1 | ? | / | . | / | ?
C=CCn1c(SCC(=O)Nc2ccc(-c3nc4ccc(C)cc4s3)cc2)nnc1-c1ccccc1 | . | . | . | ? | 10µM
COc1cc(OC)cc(C(=O)Nc2cc(NC(=O)c3ccco3)ccc2OC)c1 | . | ? | . | ? | 10µM
Cc1ccc(-n2ncc3c(N4CCN(Cc5ccccc5)CC4)ncnc32)cc1C | 14.1µM | . | ? | . | /
CC(=O)OCC(COC(C)=O)(CN1C(=O)c2ccccc2C1=O)CN1C(=O)c2ccccc2C1=O | / | / | . | / | /
O=S(=O)(c1ccc(Br)cc1)N1CCN(c2cc(-c3ccccc3)nc3ncnn23)CC1 | . | / | ? | / | ?
CC(=O)N1CCc2c(sc(NC(=O)CSc3ccccc3)c2-c2nc3ccccc3s2)C1 | . | .[7.34 µM] | -97 | .[7.34 µM] | /
COc1ccc(OC)c(C2CC(=O)Oc3c2c(=O)n(C)c2ccccc32)c1 (centres undefined) | . | . | . | . | /
COc1ccc(NC(=O)C2CCN(S(=O)(=O)c3ccc4c(c3)NC(=O)C(C)S4)CC2)cc1 (centres undefined) | . | . | ? | . | ?
COc1ccccc1C1CN(CC(=O)N[C@H]2CCCCNC2=O)Cc2ccccc2O1 (some centres undefined) | . | . | / | . | /
O=C(NC(Cc1c[nH]c2ccccc12)C(=O)O)c1cccs1 (centres undefined) | . | . | . | . | .
CCOc1ccc(S(=O)(=O)c2cc3cccc(OCC)c3oc2=O)cc1 | . | . | . | . | /
COc1ccc(Cc2c(-c3cccc(Cl)c3)nc3ccc(C)cn23)c(C)c1 | . | . | . | . | /
O=c1c2cc(Br)ccc2[nH]c(=S)n1Cc1ccccc1 | . | . | -63 | . | .
Cc1ccccc1NC(=O)c1cc2c(C)nc3ccccc3c2o1 | ? | . | -83.2 | . | ?
Cc1ccc(NCCc2ccc(C)nc2)cc1 | . | . | . | .[1.46 µM] | .
COc1ccc(C)cc1NS(=O)(=O)c1cc(Br)cc2c1N(C(C)=O)C(C)C2 (centres undefined) | . | . | ? | . | /
COc1cc(OC)c2ccc(=O)oc2c1C(CCN1CCOCC1)c1ccc2c(c1)OCO2 (centres undefined) | . | . | . | . | .
O=C(NCCN1CCOCC1)c1cc(Sc2ccccc2Cl)nc2ccccc12 | / | / | -61 | / | ?
CCCCCCn1c(SCC(=O)OC)nc2c1c(=O)[nH]c(=O)n2C | . | . | . | . | 5.01µM
Cc1ccc(NC(=O)CSc2nc3ccc(NC(=O)c4ccco4)cc3s2)cc1 | . | . | -62.4 | . | /
CC(C)=CC(=O)Nc1cccc(S(=O)(=O)NC2=NCCCCC2)c1 | . | / | . | / | .
COc1cc2c(c3oc(-c4ccccc4)cc(=O)c13)C=CC(C)(C)O2 | ? | . | ? | . | 1µM
CCc1sc(-c2cc3cccc(OC)c3oc2=O)nc1-c1cc(C)ccc1C | / | . | / | . | /
